Source: ChEMBL document CHEMBL1961873, “Compounds: GSK PKIS; Assays: Nanosyn kinase panel” (2012)

How the values were obtained:
[1] = target: MAP/microtubule affinity-regulating kinase 3 (Homo sapiens) (UniProt P27448); details: at 1 µM;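 also: reported values are averaged percent inhibition of MARK3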
[2] = target: T1, MAP/microtubule affinity-regulating kinase 4 (Homo sapiens) (UniProt Q96L34); details: at 0.1 µM
T1 sequence (whole entry): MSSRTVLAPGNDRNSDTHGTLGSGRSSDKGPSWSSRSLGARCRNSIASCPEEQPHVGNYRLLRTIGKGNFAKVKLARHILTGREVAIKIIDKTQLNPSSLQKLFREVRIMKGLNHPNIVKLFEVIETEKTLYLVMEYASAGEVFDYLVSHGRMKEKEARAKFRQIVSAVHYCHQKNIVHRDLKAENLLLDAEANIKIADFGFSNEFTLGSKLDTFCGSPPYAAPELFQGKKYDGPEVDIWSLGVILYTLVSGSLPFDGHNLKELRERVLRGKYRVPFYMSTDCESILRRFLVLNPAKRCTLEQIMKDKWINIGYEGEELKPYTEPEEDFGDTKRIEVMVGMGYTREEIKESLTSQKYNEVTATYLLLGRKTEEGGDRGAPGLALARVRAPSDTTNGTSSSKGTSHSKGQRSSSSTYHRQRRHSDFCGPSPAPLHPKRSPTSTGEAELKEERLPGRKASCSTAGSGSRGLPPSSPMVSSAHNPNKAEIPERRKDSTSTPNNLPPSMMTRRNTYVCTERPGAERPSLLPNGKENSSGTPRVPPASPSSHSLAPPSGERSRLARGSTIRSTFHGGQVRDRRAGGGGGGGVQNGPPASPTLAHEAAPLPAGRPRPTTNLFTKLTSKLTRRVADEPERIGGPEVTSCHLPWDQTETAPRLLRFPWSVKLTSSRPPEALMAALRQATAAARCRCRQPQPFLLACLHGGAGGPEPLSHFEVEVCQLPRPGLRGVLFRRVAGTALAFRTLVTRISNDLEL

[3] = target: T1, MAP/microtubule affinity-regulating kinase 4 (Homo sapiens); details: at 1 µM
[4] = target: Maternal embryonic leucine zipper kinase (Homo sapiens) (UniProt Q14680); details: at 0.1 µM
Maternal embryonic leucine zipper kinase (Homo sapiens), sequence (Q14680 whole entry, looked up): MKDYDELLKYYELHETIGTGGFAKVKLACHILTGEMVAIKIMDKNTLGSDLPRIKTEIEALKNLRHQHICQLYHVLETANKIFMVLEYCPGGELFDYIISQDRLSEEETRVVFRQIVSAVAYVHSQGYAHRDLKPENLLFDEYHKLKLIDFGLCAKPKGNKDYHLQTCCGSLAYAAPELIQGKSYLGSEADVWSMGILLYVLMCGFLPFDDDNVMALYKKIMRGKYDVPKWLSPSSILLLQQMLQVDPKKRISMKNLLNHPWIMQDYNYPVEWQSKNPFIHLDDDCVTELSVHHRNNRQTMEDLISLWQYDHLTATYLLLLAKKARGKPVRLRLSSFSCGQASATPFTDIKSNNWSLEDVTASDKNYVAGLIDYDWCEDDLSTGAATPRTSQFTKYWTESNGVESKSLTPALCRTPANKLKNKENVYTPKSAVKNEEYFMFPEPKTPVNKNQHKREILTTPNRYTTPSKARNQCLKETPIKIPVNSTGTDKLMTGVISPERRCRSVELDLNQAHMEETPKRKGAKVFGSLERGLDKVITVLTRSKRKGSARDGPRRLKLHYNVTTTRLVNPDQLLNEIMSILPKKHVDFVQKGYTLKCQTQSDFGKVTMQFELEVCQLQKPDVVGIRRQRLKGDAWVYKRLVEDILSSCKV

[5] = target: MAP kinase-interacting serine/threonine-protein kinase 1 (Homo sapiens) (UniProt Q9BUB5); details: at 0.1 µM
MAP kinase-interacting serine/threonine-protein kinase 1 (Homo sapiens), sequence (Q9BUB5 whole entry, looked up): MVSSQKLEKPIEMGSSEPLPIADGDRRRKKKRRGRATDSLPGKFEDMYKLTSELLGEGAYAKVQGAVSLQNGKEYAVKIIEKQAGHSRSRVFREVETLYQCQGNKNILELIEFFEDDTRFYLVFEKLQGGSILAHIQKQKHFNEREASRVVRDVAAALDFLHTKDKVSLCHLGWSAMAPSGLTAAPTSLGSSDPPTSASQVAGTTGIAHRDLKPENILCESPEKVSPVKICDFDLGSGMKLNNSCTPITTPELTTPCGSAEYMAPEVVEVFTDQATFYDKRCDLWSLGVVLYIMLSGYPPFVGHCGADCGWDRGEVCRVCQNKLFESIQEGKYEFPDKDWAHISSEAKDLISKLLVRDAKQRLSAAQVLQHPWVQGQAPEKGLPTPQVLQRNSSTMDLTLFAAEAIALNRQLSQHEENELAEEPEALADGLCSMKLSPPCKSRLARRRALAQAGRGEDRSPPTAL

[6] = target: MAP kinase-interacting serine/threonine-protein kinase 1 (Homo sapiens) (UniProt Q9BUB5); details: at 1 µM
[7] = target: MAP kinase-interacting serine/threonine-protein kinase 2 (Homo sapiens) (UniProt Q9HBH9); details: at 0.1 µM
MAP kinase-interacting serine/threonine-protein kinase 2 (Homo sapiens), sequence (Q9HBH9 whole entry, looked up): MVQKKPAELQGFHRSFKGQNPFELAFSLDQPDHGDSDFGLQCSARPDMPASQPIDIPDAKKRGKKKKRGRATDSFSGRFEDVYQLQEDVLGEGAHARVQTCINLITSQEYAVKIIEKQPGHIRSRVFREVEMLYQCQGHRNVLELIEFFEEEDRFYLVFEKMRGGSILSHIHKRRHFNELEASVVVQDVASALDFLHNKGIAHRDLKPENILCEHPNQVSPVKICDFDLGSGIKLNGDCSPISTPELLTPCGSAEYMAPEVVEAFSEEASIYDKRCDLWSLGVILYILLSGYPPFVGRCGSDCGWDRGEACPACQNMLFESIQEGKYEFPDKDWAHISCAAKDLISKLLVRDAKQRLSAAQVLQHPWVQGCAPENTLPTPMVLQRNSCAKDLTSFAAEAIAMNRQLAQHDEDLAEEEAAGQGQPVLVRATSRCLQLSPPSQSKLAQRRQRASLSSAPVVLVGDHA

[8] = target: MAP kinase-interacting serine/threonine-protein kinase 2 (Homo sapiens) (UniProt Q9HBH9); details: at 1 µM
[9] = target: Serine/threonine-protein kinase MARK2 (Homo sapiens) (UniProt Q7KZI7); details: at 0.1 µM
Serine/threonine-protein kinase MARK2 (Homo sapiens), sequence (Q7KZI7 whole entry, the tested form may be a part): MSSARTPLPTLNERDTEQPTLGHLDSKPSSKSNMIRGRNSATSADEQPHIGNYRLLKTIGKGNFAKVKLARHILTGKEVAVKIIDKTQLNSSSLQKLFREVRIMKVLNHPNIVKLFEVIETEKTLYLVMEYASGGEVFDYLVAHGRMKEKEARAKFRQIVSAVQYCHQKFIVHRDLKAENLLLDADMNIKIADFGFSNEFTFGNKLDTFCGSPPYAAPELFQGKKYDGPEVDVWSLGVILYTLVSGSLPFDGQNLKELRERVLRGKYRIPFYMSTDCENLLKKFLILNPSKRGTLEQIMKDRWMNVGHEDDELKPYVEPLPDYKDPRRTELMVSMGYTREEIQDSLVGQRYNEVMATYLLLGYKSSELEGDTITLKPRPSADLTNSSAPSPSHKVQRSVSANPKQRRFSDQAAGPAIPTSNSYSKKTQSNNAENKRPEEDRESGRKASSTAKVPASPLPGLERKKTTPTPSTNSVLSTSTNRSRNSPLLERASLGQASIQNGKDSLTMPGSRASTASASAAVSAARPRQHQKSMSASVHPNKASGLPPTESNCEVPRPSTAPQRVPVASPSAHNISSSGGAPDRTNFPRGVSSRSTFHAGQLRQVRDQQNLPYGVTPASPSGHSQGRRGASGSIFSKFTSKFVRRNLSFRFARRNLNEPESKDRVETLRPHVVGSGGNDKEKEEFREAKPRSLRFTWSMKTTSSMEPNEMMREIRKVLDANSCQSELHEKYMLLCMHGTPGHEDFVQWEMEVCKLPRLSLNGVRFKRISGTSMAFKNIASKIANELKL

[10] = target: Serine/threonine-protein kinase MARK2 (Homo sapiens) (UniProt Q7KZI7); details: at 1 µM
[11] = target: PAS domain-containing serine/threonine-protein kinase (Homo sapiens) (UniProt Q96RG2); details: at 0.1 µM
[12] = target: PAS domain-containing serine/threonine-protein kinase (Homo sapiens) (UniProt Q96RG2); details: at 1 µM
[13] = target: Phosphorylase b kinase gamma catalytic chain, skeletal muscle/heart isoform (Homo sapiens) (UniProt Q16816); details: at 0.1 µM
Phosphorylase b kinase gamma catalytic chain, skeletal muscle/heart isoform (Homo sapiens), sequence (Q16816 whole entry, looked up, canonical isoform): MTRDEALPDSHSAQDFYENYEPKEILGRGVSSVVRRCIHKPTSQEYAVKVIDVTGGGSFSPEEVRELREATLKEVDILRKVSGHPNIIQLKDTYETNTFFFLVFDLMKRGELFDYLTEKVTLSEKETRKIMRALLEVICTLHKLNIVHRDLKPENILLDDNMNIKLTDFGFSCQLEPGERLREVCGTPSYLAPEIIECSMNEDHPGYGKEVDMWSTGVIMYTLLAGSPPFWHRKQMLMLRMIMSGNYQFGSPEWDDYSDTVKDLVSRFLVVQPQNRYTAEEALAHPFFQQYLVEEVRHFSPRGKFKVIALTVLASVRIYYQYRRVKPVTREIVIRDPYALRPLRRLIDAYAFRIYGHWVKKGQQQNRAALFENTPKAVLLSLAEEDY

[14] = target: Phosphorylase b kinase gamma catalytic chain, skeletal muscle/heart isoform (Homo sapiens) (UniProt Q16816); details: at 1 µM
[15] = target: T2, Phosphorylase b kinase gamma catalytic chain, liver/testis isoform (Homo sapiens) (UniProt P15735); details: at 0.1 µM
T2 sequence (whole entry): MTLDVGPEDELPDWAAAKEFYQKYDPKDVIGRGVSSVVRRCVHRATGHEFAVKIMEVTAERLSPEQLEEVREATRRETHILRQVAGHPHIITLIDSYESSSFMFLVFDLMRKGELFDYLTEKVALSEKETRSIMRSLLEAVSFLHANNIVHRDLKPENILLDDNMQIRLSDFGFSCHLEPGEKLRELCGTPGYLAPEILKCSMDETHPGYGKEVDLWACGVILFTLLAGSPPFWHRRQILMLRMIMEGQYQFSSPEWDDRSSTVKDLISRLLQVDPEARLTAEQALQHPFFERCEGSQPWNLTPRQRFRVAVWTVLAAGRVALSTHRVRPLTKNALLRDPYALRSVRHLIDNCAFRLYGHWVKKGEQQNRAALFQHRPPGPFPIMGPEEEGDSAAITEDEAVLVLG

[16] = target: T2, Phosphorylase b kinase gamma catalytic chain, liver/testis isoform (Homo sapiens); details: at 1 µM
[17] = target: Serine/threonine-protein kinase pim-1 (Homo sapiens) (UniProt P11309); details: at 0.1 µM
Serine/threonine-protein kinase pim-1 (Homo sapiens), sequence (P11309 whole entry, looked up): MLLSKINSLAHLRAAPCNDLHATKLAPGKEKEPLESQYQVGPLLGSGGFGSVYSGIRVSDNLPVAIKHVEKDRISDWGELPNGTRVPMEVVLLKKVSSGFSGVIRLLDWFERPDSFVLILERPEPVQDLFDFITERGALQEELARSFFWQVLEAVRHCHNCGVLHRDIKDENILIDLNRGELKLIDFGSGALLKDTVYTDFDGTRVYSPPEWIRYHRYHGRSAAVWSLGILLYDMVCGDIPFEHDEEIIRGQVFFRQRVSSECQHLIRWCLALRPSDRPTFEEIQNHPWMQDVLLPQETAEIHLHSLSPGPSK

[18] = target: Serine/threonine-protein kinase pim-1 (Homo sapiens) (UniProt P11309); details: at 1 µM
[19] = target: Serine/threonine-protein kinase pim-2 (Homo sapiens) (UniProt Q9P1W9); details: at 0.1 µM;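 also: reported value is the mean percent inhibition of PIM2, measured in the GSK PKIS kinase inhibitor set screen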
Serine/threonine-protein kinase pim-2 (Homo sapiens), sequence (Q9P1W9 whole entry, looked up): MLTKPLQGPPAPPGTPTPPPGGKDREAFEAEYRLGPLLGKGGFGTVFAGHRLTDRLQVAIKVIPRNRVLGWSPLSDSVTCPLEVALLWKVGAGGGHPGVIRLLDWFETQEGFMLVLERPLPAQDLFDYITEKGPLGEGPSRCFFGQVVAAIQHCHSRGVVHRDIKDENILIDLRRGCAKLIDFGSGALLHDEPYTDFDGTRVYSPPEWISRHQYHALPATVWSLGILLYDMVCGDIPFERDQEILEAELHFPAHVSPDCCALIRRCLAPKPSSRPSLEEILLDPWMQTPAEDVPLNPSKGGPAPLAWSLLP

[20] = target: Maternal embryonic leucine zipper kinase (Homo sapiens) (UniProt Q14680); details: at 1 µM

MAP/microtubule affinity-regulating kinase 3 (Homo sapiens), sequence (P27448 whole entry, looked up): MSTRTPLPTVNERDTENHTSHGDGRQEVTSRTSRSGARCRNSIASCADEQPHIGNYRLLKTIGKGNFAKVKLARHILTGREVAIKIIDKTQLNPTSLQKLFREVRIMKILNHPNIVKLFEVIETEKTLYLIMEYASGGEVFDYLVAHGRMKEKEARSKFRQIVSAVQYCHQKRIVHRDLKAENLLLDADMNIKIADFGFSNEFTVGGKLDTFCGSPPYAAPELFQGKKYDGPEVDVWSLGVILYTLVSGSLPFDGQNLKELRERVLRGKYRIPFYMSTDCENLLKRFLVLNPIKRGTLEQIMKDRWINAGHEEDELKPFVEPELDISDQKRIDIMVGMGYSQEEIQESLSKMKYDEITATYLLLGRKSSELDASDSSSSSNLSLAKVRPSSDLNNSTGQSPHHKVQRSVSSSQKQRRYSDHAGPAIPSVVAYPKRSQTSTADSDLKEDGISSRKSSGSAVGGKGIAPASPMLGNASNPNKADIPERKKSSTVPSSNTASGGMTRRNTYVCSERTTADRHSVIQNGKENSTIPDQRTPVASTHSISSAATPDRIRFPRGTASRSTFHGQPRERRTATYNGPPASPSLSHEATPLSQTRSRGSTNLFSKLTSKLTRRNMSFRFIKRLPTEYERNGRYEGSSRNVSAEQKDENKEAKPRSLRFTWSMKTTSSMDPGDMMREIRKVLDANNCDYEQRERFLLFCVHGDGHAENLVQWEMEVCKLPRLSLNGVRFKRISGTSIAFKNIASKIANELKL

Compound: Nc1ncnc2occ(-c3ccc(NC(=O)Nc4cc(C(F)(F)F)cc(C(F)(F)F)c4)cc3)c12
- inhibition [1]: 2.35%
- inhibition [2]: 1.32%
- inhibition [3]: 1.47%
- inhibition [4]: 0.21%
- inhibition [5]: 3.24%
- inhibition [6]: 12.2%
- inhibition [7]: 0.38%
- inhibition [8]: 7.49%
- inhibition [9]: -1.98%
- inhibition [10]: 0.58%
- inhibition [11]: 0.36%
- inhibition [12]: -1.29%
- inhibition [13]: 1.04%
- inhibition [14]: 2.55%
- inhibition [15]: 1.7%
- inhibition [16]: -1.63%
- inhibition [17]: 0.69%
- inhibition [18]: 0.66%
- inhibition [19]: 0.17%

Compound: O=C1Nc2ccc(C(=O)c3ccco3)cc2C1=Cc1cc(Cl)c(O)c(Cl)c1
- inhibition [1]: 8.65%
- inhibition [2]: 1.71%
- inhibition [3]: 6.69%
- inhibition [4]: 4.89%
- inhibition [20]: 17.8%
- inhibition [5]: 4.13%
- inhibition [6]: 11.5%
- inhibition [7]: 6.52%
- inhibition [8]: 34.7%
- inhibition [9]: 2.14%
- inhibition [10]: 8.29%
- inhibition [11]: -0.44%
- inhibition [12]: -0.13%
- inhibition [13]: 2.98%
- inhibition [14]: 9.29%
- inhibition [15]: 3.61%
- inhibition [16]: 2.94%
- inhibition [17]: 3.39%
- inhibition [18]: 31.8%
- inhibition [19]: 2.1%

Compound: Cc1cc(O)cc(C)c1/C=C/c1cncc(-c2nn[nH]n2)c1
- inhibition [1]: 5.96%
- inhibition [2]: 2.37%
- inhibition [3]: 3.69%
- inhibition [4]: 4.83%
- inhibition [20]: 8.68%
- inhibition [5]: 20.6%
- inhibition [6]: 65.3%
- inhibition [7]: 22.6%
- inhibition [8]: 63.8%
- inhibition [9]: 0.37%
- inhibition [10]: 3.29%
- inhibition [11]: -0.17%
- inhibition [12]: -1.14%
- inhibition [13]: 6.07%
- inhibition [14]: 4.92%
- inhibition [15]: 4.78%
- inhibition [16]: 2.82%
- inhibition [17]: 0.66%
- inhibition [18]: 1.59%
- inhibition [19]: -3.3%

Compound: COc1ccc(-c2ccncc2)cc1C(N)=O
- inhibition [1]: 5.66%
- inhibition [2]: 1.72%
- inhibition [3]: 2.64%
- inhibition [4]: 3.65%
- inhibition [20]: 8.7%
- inhibition [5]: 2.15%
- inhibition [6]: 5.97%
- inhibition [7]: 0.23%
- inhibition [8]: 6.75%
- inhibition [10]: 0.17%
- inhibition [11]: -0.78%
- inhibition [12]: -0.33%
- inhibition [13]: 2.55%
- inhibition [14]: 3.87%
- inhibition [15]: 5.73%
- inhibition [16]: 5.45%
- inhibition [17]: 0.06%
- inhibition [18]: 2.13%
- inhibition [19]: -0.49%

Compound: CCn1c(-c2nonc2N)nc2cnc(Oc3cccc(NC(=O)c4ccc(OCCN5CCOCC5)cc4)c3)cc21
- inhibition [1]: 8.24%
- inhibition [2]: 1.29%
- inhibition [3]: 4.43%
- inhibition [4]: 10.4%
- inhibition [20]: 50.5%
- inhibition [5]: 3.45%
- inhibition [6]: 13.3%
- inhibition [7]: 3.73%
- inhibition [8]: 21%
- inhibition [9]: 1.17%
- inhibition [10]: 11%
- inhibition [11]: -1.22%
- inhibition [12]: -0.7%
- inhibition [13]: -3.59%
- inhibition [14]: 6.37%
- inhibition [15]: 3.34%
- inhibition [16]: 1.77%
- inhibition [17]: 0.47%
- inhibition [18]: 10.4%
- inhibition [19]: -0.49%

Compound: NC(=O)c1ccc(-c2nc(-c3ccccn3)c(-c3ccc4c(c3)OCO4)[nH]2)cc1
- inhibition [1]: 11%
- inhibition [2]: 1.03%
- inhibition [3]: 0.93%
- inhibition [4]: 2.76%
- inhibition [20]: 2.1%
- inhibition [5]: 1.26%
- inhibition [6]: 5.1%
- inhibition [7]: 1.27%
- inhibition [8]: 3.13%
- inhibition [9]: -0.01%
- inhibition [10]: -0.45%
- inhibition [11]: 0.34%
- inhibition [12]: 1.31%
- inhibition [13]: 2.92%
- inhibition [14]: 4.79%
- inhibition [15]: 3.32%
- inhibition [16]: 3.73%
- inhibition [17]: -0.68%
- inhibition [18]: 0.92%
- inhibition [19]: 0.03%

Compound: Nc1ncnc2occ(-c3ccc(NC(=O)Nc4cccc(C(F)(F)F)c4)cc3)c12
- inhibition [1]: 5.23%
- inhibition [2]: 2.8%
- inhibition [3]: 4.23%
- inhibition [4]: 3.16%
- inhibition [5]: 11.2%
- inhibition [6]: 38.7%
- inhibition [7]: 9.53%
- inhibition [8]: 53.9%
- inhibition [9]: 1.27%
- inhibition [10]: 3.83%
- inhibition [11]: -0.58%
- inhibition [12]: 0.31%
- inhibition [13]: 6.3%
- inhibition [14]: 10.2%
- inhibition [15]: 6.43%
- inhibition [16]: 4.64%
- inhibition [17]: 1.56%
- inhibition [18]: 2.28%
- inhibition [19]: 0.42%
